The values below come from PMC7862700, “An all-to-all approach to the identification of sequence-specific readers for epigenetic DNA modifications on cytosine”.

Holding throughout (assay): DAPPL (digital affinity profiling via proximity ligation, sequencing); 10 mM Tris-HCl pH 7.5, 50 mM NaCl, 1 mM DTT, 4% glycerol, room temperature, 30 min; GST-TFs on glutathione beads, 16-mer random dsDNA library, 0.1% formaldehyde crosslink after washing; high values mean tight binding
Assay [1] concerns the target T1, FEV (Homo sapiens, UniProt Q99581 1-238).
T1 sequence: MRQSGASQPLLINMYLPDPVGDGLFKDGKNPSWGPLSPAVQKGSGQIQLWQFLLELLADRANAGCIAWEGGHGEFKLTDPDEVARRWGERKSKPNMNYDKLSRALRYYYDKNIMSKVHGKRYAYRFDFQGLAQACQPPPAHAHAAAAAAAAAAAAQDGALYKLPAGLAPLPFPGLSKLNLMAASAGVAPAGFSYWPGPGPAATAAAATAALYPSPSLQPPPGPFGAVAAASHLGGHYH
The note with it: protein: recombinant; tags: N-terminal GST; dsDNA, one strand shown. In outline:
(§1)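 Binding signal is each hexamer's read frequency for a factor divided by its frequency in the tag-only sample. The factors were GST-fused human transcription factors from yeast, captured on glutathione beads, DNA-barcoded and pooled with that sample. Pools were incubated with 200 nmole of a random double-stranded 16-mer DNA library in Tris/NaCl/DTT/glycerol buffer at room temperature for 30 min, then washed, crosslinked with 0.1% formaldehyde, proximity-ligated with BsaI/T4 ligase (1 h, 37 °C), PCR-amplified and sequenced on an Illumina NextSeq500.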

Assay [2] concerns the target ETV5 (Homo sapiens, UniProt P41161 1-510). The conditions noted are these: protein: recombinant; tags: N-terminal GST; dsDNA, one strand shown. In outline:
as §1

Assay [3] has as its target HSF1 (Homo sapiens, UniProt Q00613 1-529). The note with it: protein: recombinant; tags: N-terminal GST; chain copies: 3; dsDNA, one strand shown. The method, boiled down: as §1
For assay [4], the target named is T2, SPIC (Homo sapiens, UniProt Q8N5J4 1-248).
T2 sequence: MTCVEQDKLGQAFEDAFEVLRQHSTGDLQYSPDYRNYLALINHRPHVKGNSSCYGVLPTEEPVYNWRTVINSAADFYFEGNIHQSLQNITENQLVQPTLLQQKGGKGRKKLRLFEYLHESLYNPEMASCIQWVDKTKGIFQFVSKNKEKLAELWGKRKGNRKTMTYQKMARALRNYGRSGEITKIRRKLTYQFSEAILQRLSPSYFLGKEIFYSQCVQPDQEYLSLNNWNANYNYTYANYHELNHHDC
The conditions noted are these: protein: recombinant; tags: N-terminal GST; dsDNA, one strand shown. In outline: as §1

In assay [5] the target is ELF4 (Homo sapiens, UniProt Q99607 1-663). The note with it: protein: recombinant; tags: N-terminal GST; dsDNA, one strand shown. The method, boiled down:
as §1

Assay [6] concerns the target T3, ELK4 (Homo sapiens, UniProt P28324-2 1-405).
T3 sequence: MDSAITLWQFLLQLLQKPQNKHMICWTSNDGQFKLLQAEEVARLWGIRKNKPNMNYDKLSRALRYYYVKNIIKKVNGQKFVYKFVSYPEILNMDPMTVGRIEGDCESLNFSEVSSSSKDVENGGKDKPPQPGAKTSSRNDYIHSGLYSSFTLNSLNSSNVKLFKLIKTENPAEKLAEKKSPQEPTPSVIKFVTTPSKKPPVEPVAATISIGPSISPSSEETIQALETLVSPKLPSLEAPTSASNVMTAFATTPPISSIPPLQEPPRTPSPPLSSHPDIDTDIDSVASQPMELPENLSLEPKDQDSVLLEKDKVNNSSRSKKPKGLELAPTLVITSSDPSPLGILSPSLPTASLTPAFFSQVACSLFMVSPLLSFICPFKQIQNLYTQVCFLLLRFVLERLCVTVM
The conditions noted are these: protein: recombinant; tags: N-terminal GST; dsDNA, one strand shown. In outline:
as §1

Assay [7] concerns the target T4, ETV2 (Homo sapiens, UniProt O00321 1-342).
T4 sequence: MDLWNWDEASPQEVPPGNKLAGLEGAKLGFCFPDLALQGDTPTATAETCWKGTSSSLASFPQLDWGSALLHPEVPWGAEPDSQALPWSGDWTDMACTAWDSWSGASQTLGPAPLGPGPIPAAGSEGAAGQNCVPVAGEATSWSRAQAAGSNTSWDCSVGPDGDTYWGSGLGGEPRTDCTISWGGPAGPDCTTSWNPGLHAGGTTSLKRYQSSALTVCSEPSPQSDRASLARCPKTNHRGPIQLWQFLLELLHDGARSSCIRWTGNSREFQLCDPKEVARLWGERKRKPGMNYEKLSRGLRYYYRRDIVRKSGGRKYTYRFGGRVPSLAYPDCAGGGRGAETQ
The note with it: protein: recombinant; tags: N-terminal GST; dsDNA, one strand shown. The method, boiled down: as §1

Assay [8] addresses T5, ELF3 (Homo sapiens, UniProt P78545 1-371).
T5 sequence: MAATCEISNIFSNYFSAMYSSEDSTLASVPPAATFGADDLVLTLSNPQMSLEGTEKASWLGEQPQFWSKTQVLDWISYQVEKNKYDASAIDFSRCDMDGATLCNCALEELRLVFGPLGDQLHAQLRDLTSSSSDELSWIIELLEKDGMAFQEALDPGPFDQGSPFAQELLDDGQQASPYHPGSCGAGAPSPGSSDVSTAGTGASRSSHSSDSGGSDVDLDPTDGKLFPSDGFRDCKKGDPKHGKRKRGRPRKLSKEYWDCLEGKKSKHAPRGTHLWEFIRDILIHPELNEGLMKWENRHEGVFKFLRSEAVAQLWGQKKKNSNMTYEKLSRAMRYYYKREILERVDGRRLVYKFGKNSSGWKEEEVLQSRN
The note with it: protein: recombinant; tags: N-terminal GST; dsDNA, one strand shown. The method, boiled down:
as §1

The target of assay [9] is CRX (Homo sapiens, UniProt O43186 1-299). The conditions noted are these: protein: recombinant; tags: N-terminal GST; dsDNA, one strand shown. In outline: as §1
Sequence of CRX (O43186 whole entry): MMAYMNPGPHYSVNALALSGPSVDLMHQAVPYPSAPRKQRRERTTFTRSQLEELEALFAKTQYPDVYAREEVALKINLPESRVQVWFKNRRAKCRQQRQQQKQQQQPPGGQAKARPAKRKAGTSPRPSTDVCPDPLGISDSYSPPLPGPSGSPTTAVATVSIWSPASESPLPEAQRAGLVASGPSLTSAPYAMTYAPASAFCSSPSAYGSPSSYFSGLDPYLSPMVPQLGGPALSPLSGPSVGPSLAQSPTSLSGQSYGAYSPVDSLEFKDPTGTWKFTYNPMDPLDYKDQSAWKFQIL
The target in assay [10] is ETV1 (Homo sapiens, UniProt P50549 1-477). The note with it: protein: recombinant; tags: N-terminal GST; dsDNA, one strand shown. In outline:
as §1

Assay [11] has as its target T6, ERF (Homo sapiens, UniProt P50548 1-548).
T6 sequence: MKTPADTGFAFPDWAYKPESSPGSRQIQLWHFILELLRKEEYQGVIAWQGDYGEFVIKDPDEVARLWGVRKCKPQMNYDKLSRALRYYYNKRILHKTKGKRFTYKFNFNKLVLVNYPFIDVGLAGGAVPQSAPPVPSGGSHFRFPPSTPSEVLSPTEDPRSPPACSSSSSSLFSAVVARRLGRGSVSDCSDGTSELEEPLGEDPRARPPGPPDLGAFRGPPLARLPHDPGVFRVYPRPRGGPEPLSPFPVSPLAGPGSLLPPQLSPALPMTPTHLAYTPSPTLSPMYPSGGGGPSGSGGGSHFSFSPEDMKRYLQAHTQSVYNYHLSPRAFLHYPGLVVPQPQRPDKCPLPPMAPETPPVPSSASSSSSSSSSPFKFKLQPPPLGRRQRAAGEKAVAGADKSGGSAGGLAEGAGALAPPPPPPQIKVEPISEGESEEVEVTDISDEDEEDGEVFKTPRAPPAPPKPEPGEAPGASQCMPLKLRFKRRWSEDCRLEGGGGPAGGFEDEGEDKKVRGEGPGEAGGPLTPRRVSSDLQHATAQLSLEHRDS
The note with it: protein: recombinant; tags: N-terminal GST; dsDNA, one strand shown. In outline: as §1

Assay [12] concerns the target T7, ETV3L (Homo sapiens, UniProt Q6ZN32 1-361).
T7 sequence: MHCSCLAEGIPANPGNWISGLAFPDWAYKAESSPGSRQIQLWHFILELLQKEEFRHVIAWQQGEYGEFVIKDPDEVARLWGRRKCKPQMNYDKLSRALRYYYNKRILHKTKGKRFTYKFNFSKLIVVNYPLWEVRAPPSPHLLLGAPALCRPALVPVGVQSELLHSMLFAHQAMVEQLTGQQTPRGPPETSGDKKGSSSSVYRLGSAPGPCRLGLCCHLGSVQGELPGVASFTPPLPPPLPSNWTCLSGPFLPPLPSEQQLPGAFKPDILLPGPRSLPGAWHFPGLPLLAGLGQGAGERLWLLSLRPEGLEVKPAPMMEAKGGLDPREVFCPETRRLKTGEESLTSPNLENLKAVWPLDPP
The note with it: protein: recombinant; tags: N-terminal GST; dsDNA, one strand shown. In outline:
as §1

Assay [13] addresses T8, ETS2 (Homo sapiens, UniProt P15036 1-469).
T8 sequence: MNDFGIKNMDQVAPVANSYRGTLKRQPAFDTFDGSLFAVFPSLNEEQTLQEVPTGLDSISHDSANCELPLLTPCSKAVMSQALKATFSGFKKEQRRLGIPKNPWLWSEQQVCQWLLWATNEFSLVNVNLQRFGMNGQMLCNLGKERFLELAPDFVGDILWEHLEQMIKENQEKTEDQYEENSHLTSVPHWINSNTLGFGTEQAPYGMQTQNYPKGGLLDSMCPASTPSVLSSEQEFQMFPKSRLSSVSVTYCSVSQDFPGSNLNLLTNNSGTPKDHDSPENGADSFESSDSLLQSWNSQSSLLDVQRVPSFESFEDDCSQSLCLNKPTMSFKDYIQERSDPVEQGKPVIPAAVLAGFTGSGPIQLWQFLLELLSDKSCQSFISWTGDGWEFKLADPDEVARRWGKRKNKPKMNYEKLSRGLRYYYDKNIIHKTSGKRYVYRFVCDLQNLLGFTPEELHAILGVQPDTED
The note with it: protein: recombinant; tags: N-terminal GST; dsDNA, one strand shown. The method, boiled down: as §1

Assay [14] concerns the target T9, SPDEF (Homo sapiens, UniProt O95238 1-335).
T9 sequence: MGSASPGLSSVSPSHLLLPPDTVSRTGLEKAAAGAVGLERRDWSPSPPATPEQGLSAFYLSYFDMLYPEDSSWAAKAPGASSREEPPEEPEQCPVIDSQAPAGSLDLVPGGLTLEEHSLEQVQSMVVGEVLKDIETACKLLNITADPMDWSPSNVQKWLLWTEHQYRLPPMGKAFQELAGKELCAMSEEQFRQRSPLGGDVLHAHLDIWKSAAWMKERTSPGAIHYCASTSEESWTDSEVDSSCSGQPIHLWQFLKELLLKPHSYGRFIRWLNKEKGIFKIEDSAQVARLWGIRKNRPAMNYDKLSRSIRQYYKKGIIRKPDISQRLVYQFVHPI
The conditions noted are these: protein: recombinant; tags: N-terminal GST; dsDNA, one strand shown. The method, boiled down:
as §1

The target of assay [15] is T10, ETV7 (Homo sapiens, UniProt Q9Y603 1-341).
T10 sequence: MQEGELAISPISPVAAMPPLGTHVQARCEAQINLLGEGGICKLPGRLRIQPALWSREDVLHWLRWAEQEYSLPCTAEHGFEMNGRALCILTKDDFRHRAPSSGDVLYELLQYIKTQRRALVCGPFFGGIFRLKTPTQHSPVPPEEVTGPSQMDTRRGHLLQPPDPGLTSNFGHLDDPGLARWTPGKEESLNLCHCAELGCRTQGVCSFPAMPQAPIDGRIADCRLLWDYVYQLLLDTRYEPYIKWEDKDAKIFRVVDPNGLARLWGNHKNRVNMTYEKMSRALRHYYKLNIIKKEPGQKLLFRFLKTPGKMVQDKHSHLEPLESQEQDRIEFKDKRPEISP
The conditions noted are these: protein: recombinant; tags: N-terminal GST; dsDNA, one strand shown. In outline:
as §1

Assay [16] concerns the target T11, ELF5 (Homo sapiens, UniProt Q9UKW6-2 1-255).
T11 sequence: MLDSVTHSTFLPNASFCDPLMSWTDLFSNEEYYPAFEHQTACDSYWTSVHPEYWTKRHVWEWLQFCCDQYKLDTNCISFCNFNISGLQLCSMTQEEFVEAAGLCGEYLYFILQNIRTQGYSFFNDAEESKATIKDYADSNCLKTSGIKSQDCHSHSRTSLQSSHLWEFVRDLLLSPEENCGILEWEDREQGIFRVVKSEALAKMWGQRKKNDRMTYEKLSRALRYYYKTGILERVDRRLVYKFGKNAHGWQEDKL
The note with it: protein: recombinant; tags: N-terminal GST; dsDNA, one strand shown. The method, boiled down:
as §1

For assay [17], the target named is T12, ETV3 (Homo sapiens, UniProt P41162-2 1-143).
T12 sequence: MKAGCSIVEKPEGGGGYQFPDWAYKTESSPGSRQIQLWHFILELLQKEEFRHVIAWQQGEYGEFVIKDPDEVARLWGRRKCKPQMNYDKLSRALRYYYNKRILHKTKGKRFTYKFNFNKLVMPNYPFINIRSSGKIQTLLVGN
The note with it: protein: recombinant; tags: N-terminal GST; dsDNA, one strand shown. The method, boiled down:
as §1

The target of assay [18] is ETV6 (Homo sapiens, UniProt P41212 1-452). The conditions noted are these: protein: recombinant; tags: N-terminal GST; dsDNA, one strand shown. In outline: as §1
Sequence of ETV6 (P41212 whole entry): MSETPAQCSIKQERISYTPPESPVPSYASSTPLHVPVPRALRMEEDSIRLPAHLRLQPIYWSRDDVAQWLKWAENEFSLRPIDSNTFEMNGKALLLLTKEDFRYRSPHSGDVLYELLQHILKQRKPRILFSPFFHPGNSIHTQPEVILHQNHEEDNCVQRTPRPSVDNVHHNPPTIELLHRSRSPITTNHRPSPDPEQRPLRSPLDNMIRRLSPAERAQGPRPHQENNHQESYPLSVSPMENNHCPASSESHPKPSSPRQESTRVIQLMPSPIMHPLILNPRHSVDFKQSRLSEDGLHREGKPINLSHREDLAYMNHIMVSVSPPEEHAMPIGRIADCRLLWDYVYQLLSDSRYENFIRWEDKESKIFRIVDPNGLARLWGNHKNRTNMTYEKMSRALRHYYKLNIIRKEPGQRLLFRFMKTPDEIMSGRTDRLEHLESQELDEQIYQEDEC

Sequence of ETV1 (P50549 whole entry): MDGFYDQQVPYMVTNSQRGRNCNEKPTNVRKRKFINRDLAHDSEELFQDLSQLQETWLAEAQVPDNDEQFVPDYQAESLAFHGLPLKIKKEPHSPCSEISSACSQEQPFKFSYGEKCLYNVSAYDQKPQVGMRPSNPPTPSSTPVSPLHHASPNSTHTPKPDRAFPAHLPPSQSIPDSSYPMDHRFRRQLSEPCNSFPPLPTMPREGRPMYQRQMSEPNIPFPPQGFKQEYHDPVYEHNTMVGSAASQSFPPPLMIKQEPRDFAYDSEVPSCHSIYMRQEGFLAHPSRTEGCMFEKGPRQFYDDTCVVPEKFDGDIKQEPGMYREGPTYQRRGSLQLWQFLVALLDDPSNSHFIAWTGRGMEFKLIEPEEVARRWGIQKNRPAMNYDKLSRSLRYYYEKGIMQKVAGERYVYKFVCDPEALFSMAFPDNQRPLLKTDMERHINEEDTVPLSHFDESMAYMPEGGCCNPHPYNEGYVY
Sequence of ETV5 (P41161 whole entry): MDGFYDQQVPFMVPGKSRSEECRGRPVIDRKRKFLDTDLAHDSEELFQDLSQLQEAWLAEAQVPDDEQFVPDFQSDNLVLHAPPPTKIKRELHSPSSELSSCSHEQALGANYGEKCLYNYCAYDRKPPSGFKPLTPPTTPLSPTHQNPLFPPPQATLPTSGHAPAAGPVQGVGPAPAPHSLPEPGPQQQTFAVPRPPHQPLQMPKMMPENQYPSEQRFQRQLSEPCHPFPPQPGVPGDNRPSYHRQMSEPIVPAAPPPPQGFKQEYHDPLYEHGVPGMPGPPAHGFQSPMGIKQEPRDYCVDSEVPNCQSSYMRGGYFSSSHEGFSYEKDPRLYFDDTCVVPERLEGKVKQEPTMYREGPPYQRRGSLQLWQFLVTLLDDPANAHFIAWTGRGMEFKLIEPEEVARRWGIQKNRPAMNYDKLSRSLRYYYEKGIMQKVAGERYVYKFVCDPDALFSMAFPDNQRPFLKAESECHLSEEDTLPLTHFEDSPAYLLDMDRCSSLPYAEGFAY
Sequence of ELF4 (Q99607 whole entry): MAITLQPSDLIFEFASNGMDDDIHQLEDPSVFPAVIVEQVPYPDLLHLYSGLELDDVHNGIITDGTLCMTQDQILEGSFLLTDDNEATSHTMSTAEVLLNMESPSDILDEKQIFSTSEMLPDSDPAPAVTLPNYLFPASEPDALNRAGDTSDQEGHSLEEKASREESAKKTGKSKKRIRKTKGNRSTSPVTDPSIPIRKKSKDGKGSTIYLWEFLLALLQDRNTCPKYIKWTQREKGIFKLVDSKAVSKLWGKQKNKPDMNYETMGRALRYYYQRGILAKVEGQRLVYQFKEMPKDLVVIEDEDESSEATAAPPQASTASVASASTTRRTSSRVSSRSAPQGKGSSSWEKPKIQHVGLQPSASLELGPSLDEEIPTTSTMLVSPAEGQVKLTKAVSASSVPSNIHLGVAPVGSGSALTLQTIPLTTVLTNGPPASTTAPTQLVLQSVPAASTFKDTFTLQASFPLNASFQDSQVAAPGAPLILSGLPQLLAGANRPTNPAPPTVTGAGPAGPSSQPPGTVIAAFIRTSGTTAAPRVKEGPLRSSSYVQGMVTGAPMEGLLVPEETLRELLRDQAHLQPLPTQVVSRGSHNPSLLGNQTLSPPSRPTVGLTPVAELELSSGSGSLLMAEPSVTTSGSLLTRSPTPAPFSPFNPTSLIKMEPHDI
Sequence of HSF1 (Q00613 whole entry): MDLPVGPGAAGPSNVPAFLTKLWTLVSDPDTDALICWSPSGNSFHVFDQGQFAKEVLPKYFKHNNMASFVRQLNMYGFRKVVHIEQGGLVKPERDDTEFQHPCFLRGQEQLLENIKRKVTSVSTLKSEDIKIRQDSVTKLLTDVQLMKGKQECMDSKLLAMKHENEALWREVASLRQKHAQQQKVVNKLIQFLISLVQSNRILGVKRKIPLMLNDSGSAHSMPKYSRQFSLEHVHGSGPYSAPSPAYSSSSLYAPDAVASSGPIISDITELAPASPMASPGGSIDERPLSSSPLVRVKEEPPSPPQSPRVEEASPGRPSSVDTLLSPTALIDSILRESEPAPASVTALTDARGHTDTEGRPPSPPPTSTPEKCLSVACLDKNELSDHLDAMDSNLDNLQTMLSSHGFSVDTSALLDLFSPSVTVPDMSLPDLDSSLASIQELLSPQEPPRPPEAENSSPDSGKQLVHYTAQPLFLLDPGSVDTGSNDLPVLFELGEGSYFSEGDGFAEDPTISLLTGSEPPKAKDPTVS

Turning to ACAAAT, the binding signal in assay [1] is 1.16 fold enrichment (6-mer frequency, TF over GST control); in assay [2] it was 1.16 fold enrichment (6-mer frequency, TF over GST control); in assay [3], 1.17 fold enrichment (6-mer frequency, TF over GST control); in assay [4], 1.12 fold enrichment (6-mer frequency, TF over GST control); in assay [5], 1.18 fold enrichment (6-mer frequency, TF over GST control); in assay [6], 1.04 fold enrichment (6-mer frequency, TF over GST control). In addition, the binding signal was 1.16 fold enrichment (6-mer frequency, TF over GST control) in assay [7]; 1.22 fold enrichment (6-mer frequency, TF over GST control) in assay [8]; 1.29 fold enrichment (6-mer frequency, TF over GST control) in assay [9]; 1.15 fold enrichment (6-mer frequency, TF over GST control) in [10]; 1.3 fold enrichment (6-mer frequency, TF over GST control) in assay [11]; 1.15 fold enrichment (6-mer frequency, TF over GST control) in assay [12]. Moreover, the binding signal in [13] is 1.16 fold enrichment (6-mer frequency, TF over GST control); in assay [14], 1.1 fold enrichment (6-mer frequency, TF over GST control); in [15], 1.14 fold enrichment (6-mer frequency, TF over GST control); in assay [16] it was 1.13 fold enrichment (6-mer frequency, TF over GST control); in [17], 1.1 fold enrichment (6-mer frequency, TF over GST control); in assay [18] it was 1.17 fold enrichment (6-mer frequency, TF over GST control).
